{"source": "PubChem BioAssay AID1835", "about": "(Johns Hopkins Ion Channel Center, 2009)", "note": "The whole screen tested about 2,400 compounds, of which about 750 (31%) were called active. Some of the results follow. A number with no mark means an inactive call.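 How the source made its calls: active means median signal gain over dofetilide-blocked control wells reaching their mean plus 3 SD, so readout 1 at least 0; inactive means the rest.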", "data": [{"target": "Voltage-gated inwardly rectifying potassium channel KCNH2 (Homo sapiens) (UniProt Q12809)", "sequence (Q12809 whole entry, looked up)": "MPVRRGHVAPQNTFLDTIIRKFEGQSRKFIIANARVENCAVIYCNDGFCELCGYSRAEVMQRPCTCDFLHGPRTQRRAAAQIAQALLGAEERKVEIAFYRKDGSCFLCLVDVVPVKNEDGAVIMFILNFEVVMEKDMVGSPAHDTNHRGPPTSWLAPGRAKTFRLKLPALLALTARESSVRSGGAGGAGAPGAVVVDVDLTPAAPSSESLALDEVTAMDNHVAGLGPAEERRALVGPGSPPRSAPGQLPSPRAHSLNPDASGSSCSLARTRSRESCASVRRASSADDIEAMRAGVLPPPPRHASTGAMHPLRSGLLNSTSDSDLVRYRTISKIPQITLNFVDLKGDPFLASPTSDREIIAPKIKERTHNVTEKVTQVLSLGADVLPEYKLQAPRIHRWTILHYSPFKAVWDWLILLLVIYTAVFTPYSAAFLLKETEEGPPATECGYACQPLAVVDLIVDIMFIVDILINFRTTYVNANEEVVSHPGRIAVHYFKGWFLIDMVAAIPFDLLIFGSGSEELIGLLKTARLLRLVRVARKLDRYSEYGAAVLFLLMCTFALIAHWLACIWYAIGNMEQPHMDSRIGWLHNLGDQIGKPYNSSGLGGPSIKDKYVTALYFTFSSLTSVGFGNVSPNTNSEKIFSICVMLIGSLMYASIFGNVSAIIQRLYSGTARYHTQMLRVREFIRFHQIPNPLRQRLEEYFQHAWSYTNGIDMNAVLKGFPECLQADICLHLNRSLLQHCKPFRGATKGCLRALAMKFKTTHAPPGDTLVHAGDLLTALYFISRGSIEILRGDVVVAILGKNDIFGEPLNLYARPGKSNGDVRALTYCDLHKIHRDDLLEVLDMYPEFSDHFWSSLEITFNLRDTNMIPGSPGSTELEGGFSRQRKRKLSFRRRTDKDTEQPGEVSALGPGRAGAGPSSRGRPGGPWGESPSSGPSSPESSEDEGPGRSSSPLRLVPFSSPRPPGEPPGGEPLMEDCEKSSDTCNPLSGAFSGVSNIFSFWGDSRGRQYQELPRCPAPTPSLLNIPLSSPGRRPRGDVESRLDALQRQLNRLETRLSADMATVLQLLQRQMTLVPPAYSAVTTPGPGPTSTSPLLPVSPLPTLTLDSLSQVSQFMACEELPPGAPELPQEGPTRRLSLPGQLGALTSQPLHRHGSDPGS", "experiment": "modulators restoring hERG flux under dofetilide – cell-based, thallium flux, duplicate retest, dofetilide IC70, confirmation (AID 1835)", "details": "hERG cell line, FluxOR thallium flux, dofetilide-blocked; at 10 µM; active compounds read high", "values": [{"molecule": "O=C(Nc1ccccc1)O/N=C/c1ccncc1", "activity increase over dofetilide control, less the hit threshold": "-7%"}, {"molecule": "CSc1ccc(CNc2nc3ccccc3n3cnnc23)cc1", "activity increase over dofetilide control, less the hit threshold": "-20%"}, {"molecule": "CC(C)(C)c1ccc(C(=O)CC(=O)c2cc(Cl)ccc2O)cc1", "activity increase over dofetilide control, less the hit threshold": "17% (active)"}, {"molecule": "O=c1c(-c2ccccc2)nc(-c2ccccc2)cn1O", "activity increase over dofetilide control, less the hit threshold": "33% (active)"}, {"molecule": "Cn1c(=O)c2c(nc(Cl)n2CC(=O)N2CCCCC2)n(C)c1=O", "activity increase over dofetilide control, less the hit threshold": "-11%"}, {"molecule": "Cc1ccc(C(C)C)cc1OCCn1cncn1", "activity increase over dofetilide control, less the hit threshold": "-24%"}, {"molecule": "O=C1CCN(S(=O)(=O)c2ccc(Cl)cc2)CCN1", "activity increase over dofetilide control, less the hit threshold": "-25%"}, {"molecule": "CC(NC(=O)NC1CCCCC1)c1ccccc1", "note": "(stereo unspecified)", "activity increase over dofetilide control, less the hit threshold": "9% (active)"}, {"molecule": "COc1ccc(NC(=S)NC(=O)c2csnn2)cc1", "activity increase over dofetilide control, less the hit threshold": "23% (active)"}, {"molecule": "Cc1cc(N2CCN(C)CC2)nc(N2CCOCC2)n1", "activity increase over dofetilide control, less the hit threshold": "-6%"}, {"molecule": "Cc1cc([N+](=O)[O-])nn1CC(=O)Nc1ccc(Cl)cn1", "activity increase over dofetilide control, less the hit threshold": "-12%"}, {"molecule": "Cc1csc(NC(=O)C2C3C=CC(C3)C2C(=O)O)n1", "note": "(stereo unspecified)", "activity increase over dofetilide control, less the hit threshold": "-19%"}, {"molecule": "CN(c1ccccc1)S(=O)(=O)c1ccc(Cl)c(C(=O)Nc2nn[nH]n2)c1", "activity increase over dofetilide control, less the hit threshold": "-4%"}, {"molecule": "CNC(=S)Nc1sc2c(c1C(=O)OC)CCC2", "activity increase over dofetilide control, less the hit threshold": "17% (active)"}, {"molecule": "COc1ccc(C(=O)NNC(=O)C(=O)Nc2cccc3ccccc23)cc1", "activity increase over dofetilide control, less the hit threshold": "51% (active)"}, {"molecule": "Nc1ccc(Cl)c(NC(=O)c2cccs2)c1", "activity increase over dofetilide control, less the hit threshold": "-11%"}, {"molecule": "CCc1ccccc1NC(=O)CC1CS(=O)(=O)CC1CC(=O)Nc1ccccc1CC", "note": "(stereo unspecified)", "activity increase over dofetilide control, less the hit threshold": "-4%"}, {"molecule": "Nc1ccc(C(=O)OCC(=O)N2CCN(C(=O)c3ccco3)CC2)cc1[N+](=O)[O-]", "activity increase over dofetilide control, less the hit threshold": "-16%"}, {"molecule": "COC(=O)CSc1nnc(COc2ccc3ccccc3c2)o1", "activity increase over dofetilide control, less the hit threshold": "-10%"}, {"molecule": "O=c1c2cc(Cl)ccc2nc(-c2ccccc2)n1O", "activity increase over dofetilide control, less the hit threshold": "18% (active)"}, {"molecule": "CCCCn1c(=S)[nH]c2ccccc2c1=O", "activity increase over dofetilide control, less the hit threshold": "3% (active)"}, {"molecule": "COc1ccc(C(=O)CC(=O)C(=O)Nc2ccc(C)cc2Cl)cc1", "activity increase over dofetilide control, less the hit threshold": "35% (active)"}, {"molecule": "COc1ccc(Cn2c(O)cc(=O)[nH]c2=O)cc1", "activity increase over dofetilide control, less the hit threshold": "-9%"}, {"molecule": "Cc1sc2nc[nH]c(=S)c2c1-c1ccccc1", "activity increase over dofetilide control, less the hit threshold": "36% (active)"}, {"molecule": "O=C(N/N=C/c1ccccn1)c1sc2ccccc2c1Cl", "activity increase over dofetilide control, less the hit threshold": "-27%"}, {"molecule": "O=C(Nc1nnc(SCC(=O)N2CCCCC2)s1)C1CCCCC1", "activity increase over dofetilide control, less the hit threshold": "-18%"}, {"molecule": "CCCCCCCc1c(O)nc(SCC(=O)O)[nH]c1=O", "activity increase over dofetilide control, less the hit threshold": "-6%"}, {"molecule": "O=C(Nc1cccnc1)c1cc(-c2cccs2)on1", "activity increase over dofetilide control, less the hit threshold": "-16%"}, {"molecule": "CC1=NN(c2ccccc2)C(=O)C1C(=O)c1ccc(Cl)cc1", "note": "(stereo unspecified)", "activity increase over dofetilide control, less the hit threshold": "-5%"}, {"molecule": "CCC(=O)Nc1cc(=O)[nH]c2ncnn12", "activity increase over dofetilide control, less the hit threshold": "-24%"}, {"molecule": "CCCn1c(SCN2C(=O)c3ccccc3C2=O)nc2cc(Cl)ccc2c1=O", "activity increase over dofetilide control, less the hit threshold": "20% (active)"}, {"molecule": "Cc1cc(S(=O)(=O)NCC(C)C)ccc1OCC(=O)NCc1ccccn1", "activity increase over dofetilide control, less the hit threshold": "-29%"}, {"molecule": "Cc1cc(NC(=O)CCCn2cnc([N+](=O)[O-])n2)no1", "activity increase over dofetilide control, less the hit threshold": "-9%"}, {"molecule": "C=CCN(CC=C)C(=S)NC(=O)c1ccc([N+](=O)[O-])cc1", "activity increase over dofetilide control, less the hit threshold": "56% (active)"}, {"molecule": "COc1ccc(C(=O)NC2CC3CCCC(C2)N3Cc2ccccc2)cc1", "note": "(stereo unspecified)", "activity increase over dofetilide control, less the hit threshold": "-11%"}, {"molecule": "O=C(NC1CCCCC1)c1ccc(COCC(F)(F)F)o1", "activity increase over dofetilide control, less the hit threshold": "-5%"}, {"molecule": "COCCNC(=O)CN(C(=O)c1ccc(N2CCCC2)nc1)c1ccccc1", "activity increase over dofetilide control, less the hit threshold": "-15%"}, {"molecule": "C/C(=N\\O)C1CC(CC(=O)O)C1(C)C", "note": "(stereo unspecified)", "activity increase over dofetilide control, less the hit threshold": "-13%"}, {"molecule": "Cc1cc(F)c(F)c(C(=O)N2CCOCC2)c1", "activity increase over dofetilide control, less the hit threshold": "-17%"}, {"molecule": "O=C1c2ccccc2C(=O)N1c1cccnc1", "activity increase over dofetilide control, less the hit threshold": "-12%"}, {"molecule": "C/C(=C/CCC(C)[C@H]1CC[C@@]2(C)C3=C(CC[C@]12C)[C@@]1(C)CCC(=O)C(C)(C)[C@@H]1CC3)C(=O)O", "note": "(stereo partly specified)", "activity increase over dofetilide control, less the hit threshold": "45% (active)"}, {"molecule": "Cc1cccc(N/C(N)=N/c2nc(C)cc(=O)[nH]2)c1", "activity increase over dofetilide control, less the hit threshold": "-9%"}, {"molecule": "COCCCN1C(=O)C(=O)/C(=C(/O)c2ccc(S(=O)(=O)N3CCOCC3)cc2)C1c1ccc(F)cc1", "note": "(stereo unspecified)", "activity increase over dofetilide control, less the hit threshold": "-5%"}, {"molecule": "CSc1ccc(C2NN=C(c3ccccc3)S2)cc1", "note": "(stereo unspecified)", "activity increase over dofetilide control, less the hit threshold": "-11%"}, {"molecule": "COc1ccc(/C=C2\\SC(c3ccc(C)cc3)=NC2=O)cc1OC", "activity increase over dofetilide control, less the hit threshold": "112% (active)"}, {"molecule": "CC(C)Oc1ccc(CNC(=O)C2CCN(C(=O)N3CCOc4ccccc43)CC2)cc1", "activity increase over dofetilide control, less the hit threshold": "-31%"}, {"molecule": "Cc1cc(Cl)c(S(=O)(=O)N2CCSCC2)cc1OCC(=O)NC1CCCCC1", "activity increase over dofetilide control, less the hit threshold": "-8%"}, {"molecule": "CCc1nnc(NS(=O)(=O)c2ccc(NC(=S)NC(=O)/C=C/c3ccc(OC)cc3)cc2)s1", "activity increase over dofetilide control, less the hit threshold": "-4%"}, {"molecule": "Cc1ccc(SCc2ccc(C(=O)N3CCCC3)cc2)cc1", "activity increase over dofetilide control, less the hit threshold": "9% (active)"}, {"molecule": "O=C(c1n[nH]c2c1CCCC2)n1ccnc1", "activity increase over dofetilide control, less the hit threshold": "-2%"}, {"molecule": "Cc1ccc(CNC(=O)c2ccc(CNc3c(N4CCCC4)c(=O)c3=O)cc2)cc1", "activity increase over dofetilide control, less the hit threshold": "-7%"}, {"molecule": "Cc1ccc(C)c(Cn2c(O)c(N=NC(=S)Nc3ccccc3F)c3ccccc32)c1", "activity increase over dofetilide control, less the hit threshold": "-2%"}, {"molecule": "COc1ccc(CCNC(=O)c2ccc3c(c2)OCO3)cc1", "activity increase over dofetilide control, less the hit threshold": "-16%"}, {"molecule": "C=CCn1c(SCc2ccc(C(=O)O)cc2)nc2sc(C)c(C)c2c1=O", "activity increase over dofetilide control, less the hit threshold": "20% (active)"}, {"molecule": "COc1ccc2nc(-n3c(O)c(C4=c5ccccc5=NC4=O)[nH]c3=S)sc2c1", "activity increase over dofetilide control, less the hit threshold": "-14%"}, {"molecule": "Cn1sc(NC(=O)c2cccc(Cl)c2)nc1=O", "activity increase over dofetilide control, less the hit threshold": "-1%"}, {"molecule": "O=C(Nc1ccc2[nH]c(=S)sc2c1)Nc1ccccc1F", "activity increase over dofetilide control, less the hit threshold": "-16%"}, {"molecule": "Nc1ncnc(Oc2cccc3cccnc23)c1[N+](=O)[O-]", "activity increase over dofetilide control, less the hit threshold": "-12%"}, {"molecule": "CCC1(c2ccc(Cl)cc2)NC(=S)N(c2ccccc2)N1", "note": "(stereo unspecified)", "activity increase over dofetilide control, less the hit threshold": "96% (active)"}, {"molecule": "COCCNC(=O)C(c1ccncc1)N(C(=O)Cn1nnc2ccccc21)c1ccc(OC)cc1", "note": "(stereo unspecified)", "activity increase over dofetilide control, less the hit threshold": "-9%"}, {"molecule": "CC1=C(C)CS(=O)N(c2ccc(S(N)(=O)=O)cc2)C1", "note": "(stereo unspecified)", "activity increase over dofetilide control, less the hit threshold": "-3%"}]}]}
